Pf growth 96h: inhibits malaria parasite growth, 96 h. P. falciparum luciferase reporter growth, 96 h. Potency, µM (doses to about 28.7 µM), without a hit: at the top dose activity change, negative = inhibition, usual class: inhibitors. hit rate 6.9% among 320,000
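Two parasite generations (96 h, 37 C, 5% CO2) of compound exposure in infected erythrocytes (0.05% parasitemia, 2% hematocrit). Luciferase-reporter P. falciparum; decreased luminescence indicates inhibited growth, aimed at apicoplast-acting delayed death.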
HCV inhibitor: blocks hepatitis C virus; AID 651820; Huh7.5.1 HCVcc-Cre infection, luciferase reporter, 44 h; Potency, µM (series often up to 41.8 µM), for the others: at the top dose activity change, negative = inhibition, most hits filed as inhibitors; hit rate 3.4% among 340,000
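Antiviral activity was scored by luciferase reporter output from cells infected with HCVcc-Cre (~0.5 moi) in presence of compound, 44 h infection period, cells seeded 1,000/well 4 h prior.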
AmpC no deterg: AmpC beta-lactamase inhibition without detergent | AID 485341 | hit rate 0.52% among 330,000 | P00811 | AmpC nitrocefin hydrolysis, absorbance 480 nm, 0.0001% Triton | Potency, µM (highest dose often 57.1 µM), for the others: at the highest dose activity change, negative = inhibition, actives largely listed as inhibitors;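 further: plate controls were no compound for no effect and no enzyme for full effect; nearly all actives have a fitted effect of over 20% in size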
Target sequence (P00811 whole entry, looked up): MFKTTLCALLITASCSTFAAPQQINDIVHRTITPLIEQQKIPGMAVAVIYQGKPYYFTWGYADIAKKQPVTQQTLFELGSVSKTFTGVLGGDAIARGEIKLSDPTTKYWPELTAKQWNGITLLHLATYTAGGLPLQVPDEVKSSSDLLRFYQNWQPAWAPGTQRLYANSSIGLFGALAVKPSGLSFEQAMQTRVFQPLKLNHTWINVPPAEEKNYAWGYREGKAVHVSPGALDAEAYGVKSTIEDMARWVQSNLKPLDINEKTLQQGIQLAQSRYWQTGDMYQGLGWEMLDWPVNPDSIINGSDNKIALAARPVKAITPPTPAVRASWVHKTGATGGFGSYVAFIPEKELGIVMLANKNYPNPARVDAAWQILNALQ
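AmpC (5.3 nM in the dispensed reagent) in 20 mM phosphate pH 7.0 with 0.01% (detergent screen) or 0.0001% Triton X-100 was preincubated with compounds for 15 min at room temperature. Nitrocefin was then added from an 800 uM solution, and hydrolysis was followed at 480 nm.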
AMA1-RON2 inh: inhibitors of Plasmodium falciparum AMA1-RON2 interaction. AID 720542. Potency, µM (top dose mostly 58.2 µM), without a hit: top-dose activity change, negative = inhibition, most hits filed as inhibitors. AlphaScreen AMA1-biotinylated RON2 peptide binding. hit rate 0.2% among 360,000;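 further: 0% = vehicle wells and -100% = peptide control; nearly all actives have a fitted effect of over 45% in size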
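AMA1 (3D7) with his tag at 25 nM final met compounds first, then biotinylated RON2 peptide at 25 nM; detection used donor plus acceptor beads, 10 µg/mL apiece, read by AlphaScreen after 30 min at room temperature.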
Pf growth 48h: inhibits P. falciparum growth in the first generation, 48 h; hit rate 5.9% among 310,000; Potency, µM (titrated, usually from 28.7 µM), for the others: top-dose activity change, negative = inhibition, hits mostly inhibitors; P. falciparum luciferase growth in erythrocytes, 48 h
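Growth was read as firefly luciferase luminescence after a 48 h, 37 C, 5% CO2 exposure of compounds to reporter-bearing P. falciparum cultures (0.1% parasitemia, 2% hematocrit final) in Albumax-supplemented RPMI 1640.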
AmpC detergent: inhibitors of E. coli AmpC beta-lactamase with detergent; AmpC hydrolysis of nitrocefin, absorbance 480 nm, 0.01% Triton; Potency, µM (highest dose often 114 µM), without a hit: top-dose activity change, negative = inhibition, usual class: inhibitors; hit rate 0.041% among 370,000; AID 485294;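 further: 0% = no-compound wells and -100% = no-enzyme wells; nearly all actives have a fitted effect of over 25% in size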
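AmpC (5.3 nM in the dispensed reagent) in 20 mM phosphate pH 7.0 with 0.01% (detergent screen) or 0.0001% Triton X-100 was preincubated with compounds for 15 min at room temperature. Nitrocefin was then added from an 800 uM solution, and hydrolysis was followed at 480 nm.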
Starred values were filed as active, the others as inactive; ? = inconclusive; . = not tested or not shown. Hits are enriched below; roughly 11% of the tested compounds scored in any of these assays. The call rests on the fitted dose curve; in most records, active means well fitted curve in the direction sought with a large enough effect; inconclusive means small, poorly fitted or top-dose-only effect, or another doubt; inactive means no such curve, though single readings can be large; an effect the other way counts as inactive or inconclusive. Unless noted, on the % scale 0 is the no-effect control and ±100 the full control effect; potency means the concentration at half of the fitted maximal effect.

SMILES | Pf growth 96h | HCV inhibitor | AmpC no deterg | AMA1-RON2 inh | Pf growth 48h | AmpC detergent
O=C(Nc1ccc(F)cc1F)c1ccc2nc(N3CCOCC3)sc2c1 | 12µM* | 13µM* | -12% | 0% | 80% | 0%
CC(=O)Nc1nnc(SCc2cc(=O)c3cc(C)ccc3[nH]2)s1 | . | . | . | . | . | -3%
CCOC(=O)C1(C)C=C(Nc2cccc(C(=O)O)c2)C(=O)N1c1cccc(C(=O)O)c1 (stereo unspecified) | . | . | . | . | . | 12%
O=C(Nc1nc(-c2ccccc2)cs1)c1cccc([N+](=O)[O-])c1 | 107% | 13µM* | -42% | -11% | -24% | -6%
COc1ccc(CNC(=O)C2CCN(c3nnc(-n4cccc4CNc4ccc(C)cc4)s3)CC2)c(OC)c1 | . | . | . | . | . | 13%
CC1(C)N=C(SCc2ccc(F)cc2)c2ccccc2N1 | . | . | . | . | . | 5%
O=C(CN1CCCC1)Nc1sc2c(c1C(=O)Nc1ccc(Br)cc1)CCC2 | ? | -22% | -31% | 68% | 12µM* | ?
CCOc1cc(/C=N\Nc2ncc(F)c(N3CCOCC3)n2)ccc1Oc1nc(Cl)ncc1F | 1.9µM* | 10µM* | 74% | 23% | 1.7µM* | 1%
COc1ccccc1CNC(=O)CCn1c(=O)c2cccn2c2cccnc21 | . | . | . | . | . | 1%
CCCc1nnc(NC(=O)NCCN2C(=O)C3C4C=CC(C4)C3C2=O)s1 (stereo unspecified) | 15% | -2% | -14% | 8% | 0% | 1%
Cc1nc(N2CCN(Cc3ccccc3)CC2)nc2c1C(=O)CC(C)C2 (stereo unspecified) | . | -22% | 107% | 23% | 0% | -10%
Cc1ccc(C)c(C(=O)c2c(N)c(-c3nc(-c4ccc5c(c4)OCO5)cs3)c3ccccn23)c1 | . | . | . | . | . | 23%
CN1CCN(CCOc2ccc(-c3ccccc3)cc2)CC1 | ? | ? | 92% | 3% | ? | -2%
CC(=O)c1c(C)[nH]c(C(=O)OCC(=O)NCCc2ccc(Cl)cc2)c1C | ? | 11µM* | -4% | -2% | . | -2%
O=C(COc1ccc(F)cc1)NCC1CCCO1 (stereo unspecified) | 1.7µM* | 17% | -12% | 4% | 29% | ?
c1ccc2c(c1)NC1(CCCCCC1)n1c-2nc2ccccc21 | . | -6% | -32% | 16% | 117% | 3%
COc1ccc2[nH]c(=O)c(CN(Cc3cccs3)C(=S)Nc3ccccc3)cc2c1 | 4.7µM* | 0% | -25% | . | ? | 1%
Cc1noc(C)c1S(=O)(=O)Nc1ccc(C(=O)Nc2ccc(Br)cc2)cc1 | . | . | . | . | . | -1%
CCCC[n+]1ccn(-c2nc3ccccc3nc2[N-]S(=O)(=O)c2ccc(Cl)cc2)c1 | -24% | 4% | 30% | -2% | -16% | 2%
COc1ccccc1C(=O)Nc1ccc(S(=O)(=O)N2CCN(C)CC2)cc1 | . | 0% | . | -11% | . | .
COc1ccccc1NC(=S)Nc1ccccc1F | 38% | -13% | -9% | 3% | 16% | 2%
COc1ccc(-c2nn(-c3ccccc3C)cc2CNC(C)Cn2cncn2)cc1F (stereo unspecified) | ? | -1% | 102% | 3% | ? | 1%
COc1ccc(OCC(O)CNCCOc2ccccc2OC)c(C(C)(C)C)c1 (stereo unspecified) | 3.7µM* | 18µM* | 135% | ? | 4.7µM* | -5%
Cn1c(-c2ccncc2)nc2ccccc21 | ? | 6% | -26% | 9% | 2% | ?
CCOc1ccc(C(C(=O)NC2CCCC2)N(Cc2ccccc2)C(=O)c2nsc(Cl)c2Cl)cc1 (stereo unspecified) | ? | ? | -34% | -5% | 13µM* | -8%
CN(C)CCNc1oc(-c2ccc(COc3ccc(Cl)cc3)o2)nc1C#N | . | . | . | . | . | 22%
